Results reported in PubChem BioAssay (EPA / NIEHS).
A structure can be active in one record and inactive in another. Calls of active or inactive are those of the source. Rule for the calls: active = hit-call score of the fitted dose curve at least 0.9, where 1 is the maximum; inactive = score below 0.9.

Assay: ATG_TAL_CIS: Attagene CIS-FACTORIAL HepG2 Assay for human TAL Basal Promoter (AID 2282966)
Conditions: HepG2 Attagene cis-factorial TAL promoter reporter; actives raise or lower the signal
Method: ATG_CIS is a cell-based, multiplexed-readout assay that uses HepG2, a human liver cell line, with measurements taken at 24 hours after chemical dosing in a 24-well plate.ATG_TAL_CIS is one of 52 assay component(s) measured or calculated from the ATG_CIS assay. It is designed to make measurements of mRNA induction, a form of inducible reporter, as detected with fluorescence intensity signals by Reverse transcription polymerase chain reaction (RT-PCR) and Capillary electrophoresis technology.Data from the assay component ATG_TAL_CIS was analyzed into 1 assay endpoint. This assay endpoint, ATG_TAL_CIS, was analyzed with bidirectional fitting relative to DMSO as the negative control and baseline of activity. Using a type of inducible reporter, measures of mRNA for gain or loss-of-signal activity can be used to understand the background control at the transcription factor-level as they relate to the gene . Furthermore, this assay endpoint can be referred to as a secondary readout, because this assay has produced multiple assay endpoints where this one serves a background control function. To generalize the intended target to other relatable targets, this assay endpoint is annotated to the background measurement intended target family, where the subfamily is internal marker.
Human liver HepG2 cells are transiently transfected with multiple reporter transcription units (MRTUs) in 6-well plates using FuGene 6 reagent (Roche; 3 ml FuGene/1 mg DNA). The MRTU constructs are regulated by a cis-regulating element (promoter). […] A major difference between the CIS and TRANS system is that in CIS activities of endogenous TFs are measured, whereas the TRANS assay evaluates changes in activities of exogenous, chimeric NR-Gal4 proteins. […] At the end of 24 hour incubation, total RNA was isolated using TriZol reagent (Invitrogen). The isolated RNA is then reverse-transcribed using oligo(dT) primer and Mo-MLV reverse transcriptase (Invitrogen) with DNAse I (Ambion) treatment for 30 min. The one-tenth of the produced cDNA was amplified by PCR using Taq DNA polymerase (Invitrogen) and two reporter sequence-specific primers. The PCR products were fluorescently labeled by primer extension with 6-arboxyfluorescein (6-FAM) 5'-labeled reporter sequence-specific primer (2 min at 95 C, 20 s at 68 C and 10 min at 72 C) and these products were digested with 5U of HpaI (New England Biolabs) for 2h at 37 C. The fragments were purified using Qiaquick PCR columns (Qiagen), analyzed on an ABI 3130xL genetic analyzer (Applied Biosystems) with peak positions identified by using a set of X-rhodamine (ROX)-labeled MapMarker1000 molecular weight standards (BioVentures). The raw capillary electrophoresis data was processed using Attagraph software (Attagene).
For `O=C(O)C(F)(F)C(F)(F)C(F)(F)C(F)(F)C(F)(F)C(F)(F)C(F)(F)C(F)(F)C(F)(F)C(F)(F)F`, the AC50 was 95.5 µM (active) and the outcome was “inactive”. For `Clc1ccc(COC(Cn2ccnc2)c2ccc(Cl)cc2Cl)cc1` (stereo not given), the outcome was “inactive”. In the case of `NC(=O)O`, the outcome is reported as “inactive”. For `CC(C)(C)c1cc(O)ccc1O`, the outcome was “inactive”. In the case of `CCOP(=S)(OCC)Oc1ccc(S(C)=O)cc1` (stereo not given), the outcome is reported as “inactive”. With `Clc1nc(Cl)nc(Cl)n1` the outcome was “inactive”. For `O=C1C(Cl)=C(Cl)C(=O)c2ccccc21`, the outcome was “inactive”. With `CC(C#N)CCC#N` (stereo not given) the outcome was “inactive”. In the case of `C=C(C)C#N`, the outcome is reported as “inactive”. For `[O-][Cl+2]([O-])O`, the outcome was “inactive”. In the case of `CCN(CC)C(=O)Cl`, the outcome is reported as “inactive”. For `CCCCCCCCc1ccc(O)cc1`, the outcome was “inactive”. In the case of `ClC1(Cl)C2(Cl)C3(Cl)C4(Cl)C(Cl)(Cl)C5(Cl)C3(Cl)C1(Cl)C5(Cl)C24Cl` (stereo not given), the outcome is reported as “inactive”. In the case of `CC(C)(c1ccc(OCC2CO2)cc1)c1ccc(OCC2CO2)cc1` (stereo not given), the AC50 is reported as 23.2 µM (active). In the case of `C=CCc1ccc(OC)cc1`, the outcome is reported as “inactive”. With `Cn1sc(Cl)cc1=O` the outcome was “inactive”. For `O=C(OC1CCCCC1)c1ccccc1C(=O)OC1CCCCC1`, the outcome was “inactive”. With `CC(Br)C(=O)O` (stereo not given) the outcome was “inactive”. With `N#CCCO` the outcome was “inactive”. In the case of `Oc1cccc2cccnc12`, the outcome is reported as “inactive”. For `C[C@]12CCC(=O)C[C@@H]1CC[C@@H]1[C@@H]2CC[C@]2(C)[C@@H](O)CC[C@@H]12`, the outcome was “inactive”. With `O=[N+]([O-])c1c(Cl)c(Cl)cc(Cl)c1Cl` the outcome was “inactive”. With `COP(=S)(OC)Oc1ccc(S(=O)(=O)N(C)C)cc1` the outcome was “inactive”. In the case of `OCC(O)CCl` (stereo not given), the outcome is reported as “inactive”. For `ClCC(Cl)CCl`, the outcome was “inactive”. In the case of `CCOP(=O)(CN(CCO)CCO)OCC`, the outcome is reported as “inactive”. For `CCOP(=S)(OCC)SCCS(=O)(=O)CC`, the outcome was “inactive”. For `COC[C@H](C)N(C(=O)CCl)c1c(C)csc1C`, the outcome was “inactive”. For `COP(=S)(OC)Oc1c(Cl)cc(C)cc1Cl`, the outcome was “inactive”. For `Nc1ncc([N+](=O)[O-])s1`, the outcome was “inactive”. For `Cc1ccccc1N`, the outcome was “inactive”. With `CCOP(=S)(OCC)Oc1nc(Cl)c(Cl)cc1Cl` the outcome was “inactive”. For `c1cc[c]([Hg][c]2ccccc2)cc1`, the outcome was “inactive”. For `C1CCC(NC2CCCCC2)CC1`, the outcome was “inactive”. For `CCOC(=O)CP(=O)(OCC)OCC`, the outcome was “inactive”. With `ClC1=C(Cl)[C@]2(Cl)[C@H]3[C@H]([C@H]4C=C[C@H]3C4)[C@@]1(Cl)C2(Cl)Cl` the outcome was “inactive”. With `CCC(=O)c1ccccc1` the outcome was “inactive”. In the case of `COC(=O)c1sccc1S(=O)(=O)NC(=O)Nc1nc(C)nc(OC)n1`, the outcome is reported as “inactive”. In the case of `C(=NC1CCCCC1)=NC1CCCCC1`, the outcome is reported as “inactive”.
